The record followed here is PubChem BioAssay (Tox21).

A short description of assay [1]: Caspase-3/7 induction in HepG2 cells by small molecules, qHTS assay (AID 1346978). Further: nearly all actives have a fitted effect of over 15% in size. Put shortly: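 Wild-type HepG2 cells (2,000/well) were settled 5 h at 37 C, 5% CO2, then exposed to compounds in DMSO for 17 h. Caspase-3/7 activity was read by luminescence 30 min after adding Caspase-Glo 3/7 reagent at room temperature.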
(In general: Quantitative high-throughput screening tests each substance at several concentrations.)

The nature of assay [2]: Caspase-3/7 induction in CHO-K1 cells by small molecules, qHTS assay (AID 1346980). Further: nearly all actives have a fitted effect of over 15% in size. Put shortly:
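Wild-type cells were seeded at 1,500 per well and settled 5 hr at 37 C, 5% CO2, then exposed to DMSO-dissolved compounds for 17 hr. Caspase-Glo 3/7 reagent was added, and luminescence was read after 30min at room temperature.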

A short description of assay [3]: Caspase-3/7 induction in HepG2 cells by small molecules, qHTS cell viability counter screen (AID 1346981). Further: series mostly up to about 92 µM; nearly all actives have a fitted effect of over 30% in size. Put shortly: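 In this quantitative HTS counter screen, compounds delivered in DMSO were left on unmodified HepG2 cells for 16 hr at 37 C. Viability was then determined fluorometrically with CellTiter-Fluor, in parallel with caspase-3/7 induction in the same wells.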

Assay [4] deals with Nuclear receptor subfamily 1 group I member 2 (Homo sapiens) (UniProt O75469). Put plainly: Human pregnane X receptor (PXR) small molecule agonists, qHTS assay (AID 1346982). Further: nearly all actives have a fitted effect of over 35% in size. Put shortly:
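Reporter HepG2 cells expressing PXR-Luc are cultured in charcoal-stripped FBS (5%), treated with compounds for 24 hr at 37 C, and assayed by ONE-Glo luminescence after 30 min at room temperature.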

The target in assay [5] is Acetylcholinesterase (Homo sapiens) (UniProt P22303). Put plainly: Acetylcholinesterase (AChE) small molecule antagonists: colormetric cell-based qHTS assay (AID 1347395; calls by dose curve; further: nearly all actives have a fitted effect of over 30% in size; further: potency means the concentration at half of the fitted maximal effect). Put shortly: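 AChE inhibition read colorimetrically via DTNB–thiocholine in SH-SY5Y cells. Compound 30 min, substrate 90 min, both 37 C.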
Sequence of Acetylcholinesterase (Homo sapiens) (P22303 whole entry, looked up): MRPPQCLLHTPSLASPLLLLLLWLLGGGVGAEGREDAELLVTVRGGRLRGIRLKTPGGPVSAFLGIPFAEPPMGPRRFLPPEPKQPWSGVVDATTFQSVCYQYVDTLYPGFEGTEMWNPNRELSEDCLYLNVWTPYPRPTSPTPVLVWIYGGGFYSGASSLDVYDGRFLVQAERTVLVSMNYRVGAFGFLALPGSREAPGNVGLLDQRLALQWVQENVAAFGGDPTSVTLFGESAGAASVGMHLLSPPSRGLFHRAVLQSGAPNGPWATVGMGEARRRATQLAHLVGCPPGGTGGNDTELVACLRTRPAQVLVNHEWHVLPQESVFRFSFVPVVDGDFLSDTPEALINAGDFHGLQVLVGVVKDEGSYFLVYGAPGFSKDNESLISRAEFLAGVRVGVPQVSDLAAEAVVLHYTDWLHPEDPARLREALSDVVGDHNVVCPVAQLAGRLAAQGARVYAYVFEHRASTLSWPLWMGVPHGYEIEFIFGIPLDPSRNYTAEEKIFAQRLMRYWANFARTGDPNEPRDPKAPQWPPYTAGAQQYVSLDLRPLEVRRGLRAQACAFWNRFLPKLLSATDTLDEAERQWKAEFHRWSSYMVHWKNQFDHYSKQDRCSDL
Assay [6] shares this target. The assay can be described thus: Acetylcholinesterase (AChE) small molecule antagonists: enzyme-based qHTS assay (AID 1347397; calls by dose curve; further: nearly all actives have a fitted effect of over 55% in size). The settings on record: Potency: AChE enzyme activity inhibition. Put shortly:
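Compound or DMSO vehicle was pin-transferred onto recombinant human AChE (50 mU/mL as dispensed) and left 30 min at room temperature. Acetylthiocholine with DTNB then started the reaction, read colorimetrically 10 min later.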

Assay [7] has the same target. The assay can be described thus: Acetylcholinesterase (AChE) small molecule antagonists: fluorescence cell-based qHTS assay (AID 1347398; calls by dose curve; further: nearly all actives have a fitted effect of over 50% in size; further: potency means the concentration at half of the fitted maximal effect). Conditions: Potency: AChE activity. In a few lines: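 Using neuroblastoma SH-SY5Y cells as the enzyme source, test chemicals are preincubated 30 min at 37 C; AChE-driven acetylthiocholine cleavage is then quantified by thiocholine-dependent Thiolite Green fluorescence after 40 min at room temperature.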

The target is the same in assay [8]. Put plainly: Acetylcholinesterase (AChE) small molecule antagonists: enzyme-based qHTS assay with human liver microsomes (AID 1347399; calls by dose curve; further: nearly all actives have a fitted effect of over 60% in size). The settings on record: Potency: qHTS inhibition. Put shortly:
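Recombinant human AChE (50 mU/mL in the enzyme mix) and human liver microsomes (0.25 mg/mL final) were preincubated with compound and NADPH (0.25 mg/mL final) for 30 min at 37 C. Acetylthiocholine/DTNB was then added; thiocholine was read colorimetrically after 10 min at room temperature.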

In assay [9] the target is Cytochrome P450 2D6 (Homo sapiens) (UniProt P10635). The assay can be described thus: Cytochrome P450 Family 2 Subfamily D Member 6 (CYP2D6) small molecule antagonists: luciferase reporter qHTS assay (AID 1671196). Further: nearly all actives have a fitted effect of over 50% in size. Further: potency means the concentration at half of the fitted maximal effect. Put shortly: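 Test chemicals meet CYP2D6 plus proluciferin substrate (10 min, RT); NADPH regenerating solution then drives turnover for 1 h. Detection reagent halts the reaction; luminescence measured after 20 min.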
Sequence of Cytochrome P450 2D6 (Homo sapiens) (P10635 whole entry, looked up): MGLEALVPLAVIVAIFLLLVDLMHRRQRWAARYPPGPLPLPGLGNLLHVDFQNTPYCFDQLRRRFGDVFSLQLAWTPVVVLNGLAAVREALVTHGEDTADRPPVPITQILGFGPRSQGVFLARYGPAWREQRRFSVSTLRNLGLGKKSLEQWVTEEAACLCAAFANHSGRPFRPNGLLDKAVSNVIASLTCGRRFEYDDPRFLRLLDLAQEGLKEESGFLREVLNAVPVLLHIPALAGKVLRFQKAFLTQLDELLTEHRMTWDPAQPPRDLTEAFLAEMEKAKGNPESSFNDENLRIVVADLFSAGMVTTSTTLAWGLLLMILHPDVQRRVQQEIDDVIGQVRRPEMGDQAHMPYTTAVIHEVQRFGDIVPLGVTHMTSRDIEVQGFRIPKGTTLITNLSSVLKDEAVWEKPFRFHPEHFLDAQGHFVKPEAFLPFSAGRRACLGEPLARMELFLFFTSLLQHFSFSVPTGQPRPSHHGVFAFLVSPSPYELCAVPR
In general terms: Reporter assays use an easily measured gene product as a stand-in for the process of interest.

In assay [10] the target is Cytochrome P450 2C19 (Homo sapiens) (UniProt P33261). The assay can be described thus: Cytochrome P450 Family 2 Subfamily C Member 19 (CYP2C19) small molecule antagonists: luciferase reporter qHTS assay (AID 1671197). Further: nearly all actives have a fitted effect of over 65% in size. Further: potency means the concentration at half of the fitted maximal effect. In a few lines: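 P450-Glo CYP2C19 system: enzyme-substrate mix with compound 10 min at room temperature, then NADPH regeneration solution, 1 h at 37C. Proluciferin-to-luciferin conversion detected by luminescence after 20 min with detection reagent; ketoconazole as positive control.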
Sequence of Cytochrome P450 2C19 (Homo sapiens) (P33261 whole entry, looked up): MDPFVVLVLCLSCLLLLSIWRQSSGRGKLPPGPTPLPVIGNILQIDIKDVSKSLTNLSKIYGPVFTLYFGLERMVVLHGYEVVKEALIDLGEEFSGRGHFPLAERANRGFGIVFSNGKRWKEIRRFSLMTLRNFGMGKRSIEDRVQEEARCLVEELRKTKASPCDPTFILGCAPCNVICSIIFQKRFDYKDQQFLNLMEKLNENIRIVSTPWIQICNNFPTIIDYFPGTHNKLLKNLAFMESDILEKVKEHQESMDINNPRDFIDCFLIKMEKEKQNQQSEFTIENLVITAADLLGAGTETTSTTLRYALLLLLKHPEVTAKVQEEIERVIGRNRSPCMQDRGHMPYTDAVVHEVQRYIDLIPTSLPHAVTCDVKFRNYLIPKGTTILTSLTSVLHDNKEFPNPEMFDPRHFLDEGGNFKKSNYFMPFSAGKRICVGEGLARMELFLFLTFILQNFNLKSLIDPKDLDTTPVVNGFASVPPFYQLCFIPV

Assay [11] deals with Cytochrome P450 1A2 (Homo sapiens) (UniProt P05177). The assay can be described thus: Cytochrome P450 Family 1 Subfamily A Member 2 (CYP1A2) small molecule antagonists: luciferase reporter qHTS assay (AID 1671199). Further: nearly all actives have a fitted effect of over 50% in size. Further: potency means the concentration at half of the fitted maximal effect. Put shortly: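 Steps: enzyme-substrate mix dispensed; test compounds and furafylline control pinned in; 10 min room temperature; NADPH regeneration solution added, 1 h; reaction stopped with luciferin detection reagent; luminescence read after 20 min.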
Sequence of Cytochrome P450 1A2 (Homo sapiens) (P05177 whole entry, looked up): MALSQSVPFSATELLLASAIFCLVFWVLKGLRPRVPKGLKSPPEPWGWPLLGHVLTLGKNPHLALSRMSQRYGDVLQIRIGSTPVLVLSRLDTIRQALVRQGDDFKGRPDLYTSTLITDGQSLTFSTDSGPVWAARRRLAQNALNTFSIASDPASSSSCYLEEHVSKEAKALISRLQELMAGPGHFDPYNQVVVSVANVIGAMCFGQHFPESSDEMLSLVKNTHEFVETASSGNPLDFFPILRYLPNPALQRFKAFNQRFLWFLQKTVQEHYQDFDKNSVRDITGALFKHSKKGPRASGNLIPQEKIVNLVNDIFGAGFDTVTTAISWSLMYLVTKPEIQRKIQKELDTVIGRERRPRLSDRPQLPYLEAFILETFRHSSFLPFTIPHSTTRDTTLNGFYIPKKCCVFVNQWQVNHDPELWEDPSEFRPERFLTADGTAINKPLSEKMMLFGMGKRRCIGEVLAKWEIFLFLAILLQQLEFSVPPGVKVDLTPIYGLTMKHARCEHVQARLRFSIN

Assay [12] concerns the target Voltage-gated inwardly rectifying potassium channel KCNH2 (Homo sapiens) (UniProt Q12809). The assay can be described thus: Human Ether-a-go-go-Related Gene (hERG) channel small molecule antagonists: fluorescence cell-based qHTS assay (AID 1671200). Further: nearly all actives have a fitted effect of over 50% in size. Further: potency means the concentration at half of the fitted maximal effect. Put shortly: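 Kinetic two-minute fluorescence traces, sampled at 1 s, were collected following thallium stimulus of U2OS cells (1000 per well) that had been cultured overnight at 37 C and loaded with FluxOR II.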
Background: The hERG channel carries a current that helps repolarise heart muscle cells.

In assay [13] the target is Cytochrome P450 3A4 (Homo sapiens) (UniProt P08684). The assay can be described thus: Cytochrome P450 Family 3 Subfamily A Member 4 (CYP3A4) small molecule antagonists: luciferase reporter qHTS assay (AID 1671201). Further: nearly all actives have a fitted effect of over 50% in size. Further: potency means the concentration at half of the fitted maximal effect. In a few lines:
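Proluciferin-to-luciferin conversion by CYP3A4, NADPH-regenerated, 1 h RT; luminescence read as RLU. Ketoconazole as control.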

Assay [14] has as its target Cytochrome P450 2C9 (Homo sapiens) (UniProt P11712). The assay can be described thus: Cytochrome P450 Family 2 Subfamily C Member 9 (CYP2C9) small molecule antagonists: luciferase reporter qHTS assay (AID 1671198). Further: nearly all actives have a fitted effect of over 50% in size. Further: potency means the concentration at half of the fitted maximal effect. In a few lines: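 CYP2C9 activity was measured with a P450-Glo proluciferin substrate. Enzyme–substrate mix was held with compound for 10 min at room temperature, then NADPH regeneration solution was added for 1 h at 37C. Luciferin product was read as luminescence.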

Unmarked numbers belong to inactive results. Records with an inconclusive call do not appear. Active and inactive are the calls of the source. Unless noted, the call rests on the fitted dose curve; in most records, active means well fitted curve in the direction sought with a large enough effect in the repeat runs; inconclusive means weak or mixed curves; inactive means no such curve, though single readings can be large; an effect the other way counts as inactive or inconclusive.

Sequence of Voltage-gated inwardly rectifying potassium channel KCNH2 (Homo sapiens) (Q12809 whole entry, looked up): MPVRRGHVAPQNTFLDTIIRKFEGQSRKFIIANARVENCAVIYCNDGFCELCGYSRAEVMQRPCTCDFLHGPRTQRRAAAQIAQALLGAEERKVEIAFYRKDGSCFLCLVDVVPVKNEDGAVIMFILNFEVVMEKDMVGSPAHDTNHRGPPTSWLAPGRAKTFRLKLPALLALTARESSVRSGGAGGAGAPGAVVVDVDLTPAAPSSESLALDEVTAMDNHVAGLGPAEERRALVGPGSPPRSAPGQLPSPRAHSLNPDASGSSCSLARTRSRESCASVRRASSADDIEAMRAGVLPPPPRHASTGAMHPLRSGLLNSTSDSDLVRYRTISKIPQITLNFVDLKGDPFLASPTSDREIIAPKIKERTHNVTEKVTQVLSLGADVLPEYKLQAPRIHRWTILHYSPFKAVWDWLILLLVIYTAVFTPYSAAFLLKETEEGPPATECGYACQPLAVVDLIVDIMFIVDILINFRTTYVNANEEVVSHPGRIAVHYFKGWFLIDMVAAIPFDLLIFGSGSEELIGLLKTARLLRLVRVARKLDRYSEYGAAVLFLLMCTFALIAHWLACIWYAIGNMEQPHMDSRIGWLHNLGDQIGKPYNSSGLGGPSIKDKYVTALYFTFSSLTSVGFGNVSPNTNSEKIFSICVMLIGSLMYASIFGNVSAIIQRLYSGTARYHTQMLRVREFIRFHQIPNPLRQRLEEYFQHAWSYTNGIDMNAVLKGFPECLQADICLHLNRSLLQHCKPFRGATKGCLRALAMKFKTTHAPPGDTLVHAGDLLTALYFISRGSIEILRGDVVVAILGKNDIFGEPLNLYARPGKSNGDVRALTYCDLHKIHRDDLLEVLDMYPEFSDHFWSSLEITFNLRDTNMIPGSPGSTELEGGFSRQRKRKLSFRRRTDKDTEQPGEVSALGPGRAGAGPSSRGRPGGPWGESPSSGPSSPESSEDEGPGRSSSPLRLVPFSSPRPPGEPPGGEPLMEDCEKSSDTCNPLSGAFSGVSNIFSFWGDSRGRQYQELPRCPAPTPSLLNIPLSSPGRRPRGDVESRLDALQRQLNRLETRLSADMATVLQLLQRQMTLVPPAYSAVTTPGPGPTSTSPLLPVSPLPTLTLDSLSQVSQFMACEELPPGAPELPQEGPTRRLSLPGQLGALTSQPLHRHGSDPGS
Sequence of Cytochrome P450 2C9 (Homo sapiens) (P11712 whole entry, looked up): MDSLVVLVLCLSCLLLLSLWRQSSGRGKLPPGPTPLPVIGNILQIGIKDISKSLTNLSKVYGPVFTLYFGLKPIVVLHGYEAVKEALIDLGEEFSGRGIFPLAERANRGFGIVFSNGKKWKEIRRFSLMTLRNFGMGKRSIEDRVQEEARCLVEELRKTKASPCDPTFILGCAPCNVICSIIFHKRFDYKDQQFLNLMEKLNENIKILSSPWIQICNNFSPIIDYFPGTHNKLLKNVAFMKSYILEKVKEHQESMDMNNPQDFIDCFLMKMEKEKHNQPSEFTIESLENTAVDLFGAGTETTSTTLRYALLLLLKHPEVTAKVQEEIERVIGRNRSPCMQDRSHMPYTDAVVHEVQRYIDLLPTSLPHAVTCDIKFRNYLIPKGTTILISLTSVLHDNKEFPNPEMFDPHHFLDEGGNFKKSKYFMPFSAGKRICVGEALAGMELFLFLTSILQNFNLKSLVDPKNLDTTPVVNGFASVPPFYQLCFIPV
Sequence of Cytochrome P450 3A4 (Homo sapiens) (P08684 whole entry, looked up): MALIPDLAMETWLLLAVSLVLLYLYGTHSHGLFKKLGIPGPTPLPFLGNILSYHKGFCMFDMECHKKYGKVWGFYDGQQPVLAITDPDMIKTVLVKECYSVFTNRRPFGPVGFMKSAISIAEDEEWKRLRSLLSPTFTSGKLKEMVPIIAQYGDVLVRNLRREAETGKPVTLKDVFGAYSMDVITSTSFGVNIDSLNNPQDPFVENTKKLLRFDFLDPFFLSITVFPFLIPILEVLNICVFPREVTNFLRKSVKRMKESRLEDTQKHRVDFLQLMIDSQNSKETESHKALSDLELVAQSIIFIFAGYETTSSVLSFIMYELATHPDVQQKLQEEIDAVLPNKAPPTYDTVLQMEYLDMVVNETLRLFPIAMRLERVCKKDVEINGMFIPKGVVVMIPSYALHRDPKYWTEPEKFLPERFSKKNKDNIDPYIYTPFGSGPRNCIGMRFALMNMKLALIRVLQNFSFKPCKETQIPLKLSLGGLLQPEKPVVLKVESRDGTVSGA
Sequence of Nuclear receptor subfamily 1 group I member 2 (Homo sapiens) (O75469 whole entry, looked up): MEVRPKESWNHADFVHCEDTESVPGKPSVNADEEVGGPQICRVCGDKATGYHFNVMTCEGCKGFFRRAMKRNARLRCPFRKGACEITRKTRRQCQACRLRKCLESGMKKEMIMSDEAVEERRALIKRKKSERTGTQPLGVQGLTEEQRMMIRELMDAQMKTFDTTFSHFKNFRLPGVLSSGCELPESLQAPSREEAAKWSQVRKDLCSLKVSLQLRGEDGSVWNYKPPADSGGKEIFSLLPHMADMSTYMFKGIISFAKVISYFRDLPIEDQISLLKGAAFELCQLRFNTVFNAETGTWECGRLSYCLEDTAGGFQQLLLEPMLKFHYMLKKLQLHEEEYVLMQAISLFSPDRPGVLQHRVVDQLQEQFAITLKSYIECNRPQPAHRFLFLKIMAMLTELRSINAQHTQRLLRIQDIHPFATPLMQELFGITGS

Take `CCCCCCCCOC(=O)c1ccc(C(=O)OCCCCCCCC)c(C(=O)OCCCCCCCC)c1`: the Potency result in assay [1], in assay [2], in [3], in assay [4], in assay [5] and in assay [6] was “inactive” in each case. For the same compound, the Potency result in [7], in [8], in assay [9], in assay [11], in assay [12] and in assay [13] was “inactive” each time. Further, the Potency in assay [10] was 80.6 µM (active).
With `CCOC(=O)[C@]1(c2ccccc2)Oc2ccccc2[C@@H]1N`, the Potency result in [1], in assay [2], in [3] and in assay [8] was “inactive” throughout. Further, the Potency in [5] was 79.6 µM (active); in assay [9], 0.2 µM (active); in [10], 35.6 µM (active); in assay [11] it was 63.3 µM (active); in assay [12], 3.09 µM (active).
With `CC1C(=O)C[C@]2(C(C)C)C[C@H]12` (stereo partly specified), the Potency result in assay [1], in [2], in assay [3], in assay [5], in assay [6] and in assay [7] was “inactive” each time. The Potency result in [8], in assay [12] and in [13] was “inactive” each time. Also, the Potency in assay [9] and in assay [10] was 34.5 µM (active) each time.
Take `CN(C)c1ccc(N(C)C)cc1`: the Potency entry in [1], in assay [2], in assay [3], in assay [8] and in assay [12] was “inactive” in each case. Further, the Potency in assay [5] was 40 µM (active); in [7], 40 µM (active); in [9], 20.1 µM (active); in assay [10], 7.99 µM (active); in [14] it was 20.1 µM (active); in assay [11], 40 µM (active). In addition, the Potency in assay [13] is 35.7 µM (active).
Turning to `CCCCCCC#N`, the Potency result in assay [1], in assay [2], in assay [3], in assay [4], in [5] and in [6] was “inactive” throughout. Moreover, the Potency result in assay [7], in assay [8], in assay [14], in assay [12] and in [13] was “inactive” in each case. Besides, the Potency is 38.7 µM (active) in [9], 68.8 µM (active) in assay [10] and 38.7 µM (active) in assay [11].
Regarding `CC(Cl)Cl`, the Potency result in assay [1], in [2], in assay [3], in assay [4], in assay [5] and in assay [6] was “inactive” each time. Further, the Potency result in [7], in [8], in assay [9], in assay [10], in [14] and in assay [12] was “inactive” each time. Moreover, the Potency result in assay [13] was “inactive”.
As to `O=C(O)COc1ccc(Cl)cc1`, the Potency result in [1], in assay [2], in [3], in [4], in assay [5] and in [6] was “inactive” each time. Moreover, the Potency result in assay [7], in [8], in [9], in assay [10], in assay [14] and in assay [12] was “inactive” in each case. Moreover, the Potency result in assay [13] was “inactive”.
With `CCCCN=C=O`, the Potency result in assay [1], in assay [2], in [3], in assay [4], in [5] and in [6] was “inactive” in each case. Besides, the Potency entry in [7], in assay [8], in assay [9], in [14], in [12] and in assay [13] was “inactive” each time. Also, in assay [10], the Potency is 35.2 µM (active).
As for `CCOS(C)(=O)=O`, the Potency result in assay [1], in [2], in [3], in [4], in [5] and in assay [6] was “inactive” in each case. Besides, the Potency result in assay [7], in assay [8], in [10], in assay [14], in [11] and in assay [12] was “inactive” in each case. The Potency entry in assay [13] is “inactive”.
